# Compounds with a hit are over-represented: about 11% of the library has one in this group of screens.
# IMPase Li inh = IMPase inhibition in cells with lithium potentiation; Potency, µM (titrated, usually from 59.4 µM), inactives show at the highest dose activity, negative = IMPase inhibition, actives largely listed as inhibitors; CHO-M1 cells, IP1 TR-FRET (IP-One), carbachol + lithium; 210,000 compounds, 0.35% hits; AID 1457; active means well fitted inhibition curve with a large enough effect; inconclusive means small, poorly fitted or top-dose-only effect; inactive means no such curve, though single readings can be large or run the other way;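 further: IP1 builds up when IMPase is blocked and the TR-FRET signal falls; potency means the concentration at half of the fitted maximal effect; plate controls were basal vehicle for no effect and high inhibitor control for full effect; nearly all actives have a fitted effect of over 50% in size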
#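 CHO cells stably expressing M1 receptor (2000/well) were cultured 16–30 h, then exposed to compounds with a small lithium addition for 30 min at 37C. IP1 was measured by TR-FRET competition; AC50 from Hill fits.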
# HPGD inh = blocks human HPGD enzyme activity | purified HPGD, NADH fluorescence kinetic, PGE2 substrate | Potency, µM, for the others: top-dose activity change, negative = inhibition, usual class: inhibitors | 150,000 compounds, 4.3% hits; further: potency means the concentration at half of the fitted maximal effect
# Target sequence (P15428 whole entry, looked up): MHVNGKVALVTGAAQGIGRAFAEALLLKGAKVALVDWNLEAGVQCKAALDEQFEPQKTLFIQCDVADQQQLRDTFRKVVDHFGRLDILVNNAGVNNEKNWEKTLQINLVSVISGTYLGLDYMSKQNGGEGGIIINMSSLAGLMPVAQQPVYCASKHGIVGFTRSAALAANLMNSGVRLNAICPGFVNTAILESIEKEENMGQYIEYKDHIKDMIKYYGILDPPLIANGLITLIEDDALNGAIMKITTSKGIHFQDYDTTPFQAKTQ
#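 NADH formation kinetics: reaction with 30 uM PGE2 and 1 mM NAD+ (final), 20 nM enzyme, Tris-HCl pH 8 with Tween 20, after 15 min compound preincubation at room temperature. Fluorescence change, last versus first of five reads.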
# PNC assembly inh = inhibitors of perinucleolar compartment assembly. PC3M PTB-GFP, PNC prevalence imaging, 16 h; active compounds read low. activity change (PNC), negative = inhibition, % at 10 µM. 140,000 compounds, 3.1% hits. AID 2417;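 active means readout at or below -70, meaning at least 70% loss of cells showing the perinucleolar compartment, a nuclear body marking cancer cells; inconclusive means readout between -30 and a set limit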;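 further: plate controls were DMSO wells for no effect and camptothecin positive control wells for full effect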
#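 PC3M cells stably expressing PTB-GFP, 750–1000 cells/well, treated 16 h at 37 °C with compound (23 nl of library stock), in duplicate. After paraformaldehyde fixation and Hoechst stain, imaged at 20x; PNC prevalence scored by image analysis.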
# ALDH1A1 inh = inhibitors of human aldehyde dehydrogenase 1A1; P00352; Purified ALDH1A1, NADH fluorescence, propionaldehyde substrate; Potency, µM (series often up to 75.3 µM), without a hit: at the top dose activity, negative = inhibition, hits mostly inhibitors; 220,000 compounds, 7.3% hits; AID 1030;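 further: potency means the concentration at half of the fitted maximal effect; plate controls were no enzyme wells and a reference inhibitor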
# Target sequence (P00352 whole entry, looked up): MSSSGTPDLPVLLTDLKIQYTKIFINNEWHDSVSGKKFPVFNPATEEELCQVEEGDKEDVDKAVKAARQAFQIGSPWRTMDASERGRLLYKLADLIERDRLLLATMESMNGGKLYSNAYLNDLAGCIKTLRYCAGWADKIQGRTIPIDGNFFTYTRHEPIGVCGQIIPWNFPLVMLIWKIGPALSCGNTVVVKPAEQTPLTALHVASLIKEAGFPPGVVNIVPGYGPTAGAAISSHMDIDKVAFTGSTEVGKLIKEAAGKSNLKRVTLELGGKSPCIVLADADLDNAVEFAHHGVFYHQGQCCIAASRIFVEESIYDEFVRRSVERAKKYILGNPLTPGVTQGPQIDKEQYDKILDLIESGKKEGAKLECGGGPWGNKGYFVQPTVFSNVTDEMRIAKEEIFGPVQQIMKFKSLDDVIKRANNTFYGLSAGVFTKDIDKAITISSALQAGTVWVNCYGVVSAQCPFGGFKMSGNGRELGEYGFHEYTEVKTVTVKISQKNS
# IMPase cell inh = cell-permeable inhibitors of inositol monophosphatase (IMPase); P97697; AID 901; inhibition (IP1 accumulation), % at 46.1 µM; CHO-M1 cells, IP1 accumulation, HTRF TR-FRET ratio; 120,000 tested, under 10 active; active means well fitted curve in the direction sought with a large enough effect in the signal ratio, not every such curve was filed as active; inconclusive means small, poorly fitted or top-dose-only effect, or a change in a side signal; inactive means no such curve, though single readings can be large or run the other way; the % refers to the signal ratio;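 further: cells stimulated with carbachol in lithium chloride buffer; plate controls were DMSO basal wells for no effect and reference inhibitor wells for full effect; higher means more IMPase inhibition seen as more IP1 and lower FRET ratio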
#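 Measured: the HTRF emission ratio (665/620 nm) plus the 620 nm donor channel, each fitted to the Hill equation to give AC50. Cells were CHO-M1 given compounds up to 46 uM and a 30 min carbachol stimulation at 37C.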
# * = called active by the depositor; ? = inconclusive; / = no result shown; [ ] = remark or other dose. Unless noted, the call rests on the fitted dose curve; in most records, active means well fitted inhibition curve with a large enough effect (not every such curve was filed as active); inconclusive means small, poorly fitted or top-dose-only effect, or another doubt; inactive means no such curve, though single readings can be large or run the other way. Unless noted, on the % scale 0 is the no-effect control and ±100 the full control effect.
SMILES,IMPase Li inh,HPGD inh,PNC assembly inh,ALDH1A1 inh,IMPase cell inh
Cc1ccc2c(c1)c(C)cc[n+]2Cc1ccccc1,/,/,-30.0,-6.9%,-2.6
O=C(NCc1ccccc1)C1CCC1,-4.7%,20µM*,?,20.1%,/
CN1C(=O)C(C(=O)NC(C)(C)C)C2c3ccccc3OC13CCCCC23 (centres undefined),/,/,?,6.5%,-1.2
Cc1cc(C(c2nnnn2Cc2ccccc2)N2CCOCC2)c(C)n1-c1ccc2c(c1)OCO2 (centres undefined),20.3%[38.3 µM],-12.4%,-6.3,12.6µM*,0.6
CCOc1ccc(OCCCCN2CCCC2)cc1,52.3%[38.3 µM],0.8%,-5.6,?,12.4
O=C(N/N=C/c1c[nH]c2ccccc12)c1ccn(Cc2ccc(Cl)cc2)n1,1.0%[38.3 µM],-16.2%,44.0,-5.9%,0.3
COC(=O)C(C(=O)OC)[C@@H](NC(=O)OCc1ccccc1)c1ccccc1,10.1%,-6.7%,/,-15.7%,/
Cc1nc(N[C@@H](Cc2c[nH]c3ccccc23)C(=O)O)c2oc3ccccc3c2n1,11.2µM*,?,-28.8,-55.3%,-13.4
CN1CCC(NC(=S)Nc2cccc([N+](=O)[O-])c2)CC1,3.9%,/,/,-2.6%,/
O=C(O)C(=O)/C(=C\c1cccc(Cl)c1)c1ccc2ccccc2n1,3.6%,/,/,?,/
COCCN(Cc1cc2ccc(C)c(C)c2nc1Cl)C(=O)N1CCOCC1,18.4%,/,/,?,/
Cc1ccc(-c2noc(CSc3nnc(-c4ccncc4)n3-c3ccc(C)cc3)n2)cc1,22.9%[38.3 µM],-15.6%,-3.3,-14.7%,7.7
CCc1nc(OCC(=O)c2ccccc2)c(C#N)c2c1COC(C)(C)C2,10.7%[38.3 µM],-12.6%,-15.3,6.31µM*,5.7
O=C1CCC(=O)N1c1ccc(CSc2nc3ccccc3[nH]2)cc1,3.9%[38.3 µM],-21.3%,39.9,14.1µM*,6.7
CCCNS(=O)(=O)c1cccc(C(=O)NC2CCCc3ccccc32)c1 (centres undefined),25.5%[38.3 µM],-19.1%,-25.0,2.1%,-3.8
Cc1cccc2nc(CSc3nnnn3-c3ccccc3)cn12,2.2%[38.3 µM],1.8%,7.1,10µM*,3.5
CC(=O)c1ccc(N2CCCCC2)c(F)c1,10.9%,/,/,-5.6%,/
Cc1ccccc1S(=O)(=O)Nc1nc2ccccc2nc1N1CCOCC1,7.1%[38.3 µM],?,?,-9.4%,-18.9
C/C(CC(=O)Nc1ccccc1Cl)=N\NC(=O)C(=O)NCCO,-3.9%,/,/,10µM*,/
O=C(CSc1nnnn1C1CCCCC1)NCCc1ccccc1,-6.8%[38.3 µM],-13.0%,?,10µM*,4.0
Cc1n(N)c2ccccc2[n+]1CC(=O)c1ccccc1,8.4%,/,/,4.6%,/
COc1ccc(OCC(=O)N/N=C/C=C/c2ccccc2)cc1,-2.5%,-7.2%,-115.1*,5.8%,-1.1
COc1ccc(OC)c(NC(=O)CSc2nnc(CNC(=O)c3ccco3)o2)c1,11.4%[38.3 µM],-15.7%,-15.7,10µM*,-6.0
CCN1/C(=C\c2ccc3cc(C)ccc3[n+]2CC)Sc2cc(C)c(C)cc21,-20.3%,/,/,?,/
NN/C(=C\[N+](=O)[O-])Nc1ccc(Cl)cc1,13.4%,/,/,28.2µM*,/
SMILES,IMPase Li inh,HPGD inh,PNC assembly inh,ALDH1A1 inh,IMPase cell inh
CCOc1cccc(-c2nnc3n2N=C(c2cc(OC)ccc2OC)CS3)c1,26.9%,25.1µM*,-98.6*,28.2µM*,14.4
N#Cc1cc([N+](=O)[O-])ccc1NC(=O)COC(=O)C12CC3CC(CC(C3)C1)C2,16.6%,/,/,22.4µM*,/
O=C(CSC(=S)N1CCCCC1)Nc1ncc2c(n1)CC(c1ccco1)CC2=O (centres undefined),/,/,/,3.98µM*,/
Cc1nn(C)cc1CNC(=O)Nc1ccc(Cl)c(Cl)c1,34.7%[38.3 µM],15.8µM*,26.5,-15.6%,4.0
Fc1ccc(-c2nn3c(C4COc5ccccc5O4)nnc3s2)cc1 (centres undefined),3.7%[38.3 µM],28.2µM*,26.8,31.6µM*,-3.2
Cc1nc2ccccc2c(=O)n1/N=C/c1c(O)ccc2ccccc12,6.3%,/,/,5.2%,/
O=C1CCC=C1C(O)c1ccc(Cl)cc1 (centres undefined),8.0%,-5.1%,/,-8.0%,/
CCOC(=O)c1cnc(N2CCN(C(=O)OCC)CC2)[nH]c1=O,5.7%,/,/,-6.1%,/
O=C1C(Nc2ccccc2)=C/C(=N/S(=O)(=O)c2cccs2)c2ccccc21,23.9%,-11.4%,-81.4*,?,/
NS(=O)(=O)c1ccc(NC(=O)COC(=O)COc2ccc(Br)cc2)cc1,/,/,/,17.9%,/
CSC(SC)=C(C#N)C(=O)c1ccccc1,/,/,/,22.4µM*,/
Cc1ccc(-c2nnc3n2N=C(c2ccccc2)CS3)cc1,14.7%,-10.4%,48.2,?,-0.4
COc1ccc2nc3c(cc2c1)Cc1ccccc1-3,12.3%,?,/,?,/
Clc1ccc(N=c2ssnc2Cl)nc1,20.2%,/,/,-3.3%,/
O=C(CSc1ccc2nnc(-c3ccc(F)cc3)n2n1)N1CCCc2ccccc21,-1.2%,-3.0%,?,14.1µM*,-8.4
NS(=O)(=O)c1ccc(CCNC(=O)COC(=O)/C=C/c2ccc(Cl)cc2)cc1,1.8%,/,/,-4.4%,/
CCOc1cccc(C(=O)NC2CCCCC2)c1,-2.8%[38.3 µM],28.2µM*,?,0.6%,?
CC(=O)N1CCC2(CC1)CCN(c1ccc(-c3ccccc3)cc1)CC2,9.2%,?,/,?,/
Cc1nc(NCCO)c2nnn(Cc3ccccc3F)c2n1,-7.8%,2.0%,-92.6*,?,-4.0
O=c1[nH]cnc2c1N=C(c1cccc([N+](=O)[O-])c1)CC(c1ccccc1)N2 (centres undefined),1.0%,/,/,-13.6%,/
C=CCC(C)(O)c1cccs1 (centres undefined),7.3%,-6.5%,/,-2.3%,/
Cc1ccc(S(=O)(=O)NCC(=O)N(CC(=O)NCc2ccco2)Cc2ccco2)cc1,-1.2%,/,/,8.91µM*,/
C=C(CC1([C@@H](NP(=O)(c2ccccc2)c2ccccc2)[C@H]2C[C@@H]2CCN(C(=O)OCC)S(=O)(=O)c2ccc(C)cc2)CC1)c1ccccc1,0.2%,-11.1%,/,-7.5%,/
CN(C)C(=O)c1ccc(-c2ccc3ncnc(NCCN4CCOCC4)c3c2)cc1,10.5%,/,/,?,/
CCN1CCN(C(=O)c2cc(-c3cccnc3)nc3ccc(Br)cc23)CC1,12.6µM*,-23.5%,-106.8*,-9.3%,-15.6
O=C1C(=O)N(CNc2cccnc2)c2ccccc21,-1.2%,15.8µM*,?,-1.2%,-1.9
N=C1N=C(N)c2cc3ccccc3cc21,-9.1%,?,/,?,/
Cc1cc2ccccc2n1CCNC(=O)c1ccc(S(=O)(=O)N2CCCCC2)cc1,10.2%[38.3 µM],-19.0%,68.8,3.16µM*,-17.0

# Compound activity as filed in PubChem.
